Assay [1] addresses Estrogen receptor beta (Homo sapiens) (UniProt Q92731). Briefly: OT_ER_ERbERb_0480: Odyssey Thera (OT) 8-hour HEK293T Protein-Complementation Assay for Estrogen Receptor-beta/-beta Homodimer (AID 2283357).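 Note: active means signal gain over DMSO baseline.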 The method, boiled down: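 Fluorescence gain from complemented reporter fragments on ER-beta LBD homodimer in HEK293T was quantified against DMSO controls after 8 h treatment, fixation in 4% formaldehyde and Draq5 staining.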

The target in the next assay is PGR (gene 5241) (UniProt P06401). Description: NVS_NR_hPR: NovaScreen (NVS) Nuclear Receptor Binding Assay for human Progestron Receptor (PR) (AID 2283360).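 Note: active means loss of bound radioligand signal versus DMSO baseline.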 The method, boiled down: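 Competitive displacement of a labelled radioligand from T47D-derived receptor protein is measured in a cell-free format. Initial testing uses 25 uM in duplicate, with positive and negative controls on every plate.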
PGR (gene 5241), sequence (P06401 whole entry, looked up): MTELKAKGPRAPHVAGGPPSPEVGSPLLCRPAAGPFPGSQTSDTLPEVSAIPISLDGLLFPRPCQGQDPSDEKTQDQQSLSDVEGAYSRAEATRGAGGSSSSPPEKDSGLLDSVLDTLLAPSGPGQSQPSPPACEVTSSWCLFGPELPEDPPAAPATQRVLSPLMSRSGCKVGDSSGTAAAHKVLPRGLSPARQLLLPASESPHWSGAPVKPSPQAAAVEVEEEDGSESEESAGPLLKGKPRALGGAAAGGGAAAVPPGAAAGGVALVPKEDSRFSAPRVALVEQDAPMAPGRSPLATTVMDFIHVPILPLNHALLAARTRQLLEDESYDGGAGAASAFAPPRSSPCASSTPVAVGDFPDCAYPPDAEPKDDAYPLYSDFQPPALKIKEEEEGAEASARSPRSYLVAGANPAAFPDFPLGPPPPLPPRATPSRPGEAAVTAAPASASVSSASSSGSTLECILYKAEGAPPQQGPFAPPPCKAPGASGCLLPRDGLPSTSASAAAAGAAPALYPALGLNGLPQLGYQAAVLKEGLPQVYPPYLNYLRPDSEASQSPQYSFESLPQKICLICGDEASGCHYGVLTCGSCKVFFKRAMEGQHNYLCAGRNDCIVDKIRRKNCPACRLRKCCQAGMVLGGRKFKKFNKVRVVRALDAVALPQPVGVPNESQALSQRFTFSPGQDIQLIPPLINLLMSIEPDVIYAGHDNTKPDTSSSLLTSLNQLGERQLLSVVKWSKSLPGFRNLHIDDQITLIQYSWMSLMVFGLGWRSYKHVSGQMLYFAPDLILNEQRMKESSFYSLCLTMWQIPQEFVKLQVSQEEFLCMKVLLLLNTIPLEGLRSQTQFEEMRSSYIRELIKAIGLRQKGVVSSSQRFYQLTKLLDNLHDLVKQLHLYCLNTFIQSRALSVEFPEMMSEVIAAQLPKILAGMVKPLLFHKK

For assay [2], the target named is Estrogen receptor beta (Homo sapiens) (UniProt Q92731). Briefly: OT_ER_ERbERb_1440: Odyssey Thera (OT) 24-hour HEK293T Protein-Complementation Assay for Estrogen Receptor-beta/-beta Homodimer (AID 2283380).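 Note: fluorescence gain from ER beta LBD homodimer complementation read by laser scanning cytometry; scored as signal increase over DMSO baseline for both agonists and antagonists.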 The procedure, abridged: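 HEK293T cells stably expressing human ER-beta LBD (aa 310-547) PCA homodimer pair, dosed 24 h; formaldehyde-fixed, Draq5-stained. Readout: increase in nuclear (agonist) or nuclear plus cytoplasmic (antagonist) fluorescence intensity versus DMSO, gain-of-signal fitting.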
Estrogen receptor beta (Homo sapiens), sequence (Q92731 whole entry, looked up, the tested form may be a part): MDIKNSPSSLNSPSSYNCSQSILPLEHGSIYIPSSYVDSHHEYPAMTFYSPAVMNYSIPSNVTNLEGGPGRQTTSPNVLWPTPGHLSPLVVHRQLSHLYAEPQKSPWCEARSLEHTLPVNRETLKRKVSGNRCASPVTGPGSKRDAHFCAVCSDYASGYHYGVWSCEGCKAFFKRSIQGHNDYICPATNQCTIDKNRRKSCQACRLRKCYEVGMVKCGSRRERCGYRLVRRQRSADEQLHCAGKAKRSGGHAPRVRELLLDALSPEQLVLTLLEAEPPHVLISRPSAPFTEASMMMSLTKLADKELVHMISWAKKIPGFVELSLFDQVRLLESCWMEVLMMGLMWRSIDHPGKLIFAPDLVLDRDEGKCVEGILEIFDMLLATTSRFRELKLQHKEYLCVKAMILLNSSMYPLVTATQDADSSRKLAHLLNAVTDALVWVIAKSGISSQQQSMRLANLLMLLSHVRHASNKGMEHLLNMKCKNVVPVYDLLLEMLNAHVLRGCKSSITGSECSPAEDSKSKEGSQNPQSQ

The target of assay [3] is guinea pig Sigma Receptor, Non-selective Binding, SIGMAR1 (gene 100135589) (UniProt Q60492). Briefly: NVS_OR_gSIGMA_NonSelective: NovaScreen (NVS) Nuclear Receptor Binding Assay for guinea pig Sigma Receptor, Non-selective Binding (AID 2283367). The method, boiled down:
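Test chemicals were screened in duplicate at 25 uM, then in concentration series if active, against radioligand binding to guinea pig brain membranes; filtration and scintillation counting at 1 h measured remaining bound ligand.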

Assay [4] concerns the target Peroxisome proliferator-activated receptor gamma (Homo sapiens) (UniProt P37231). Description: NVS_NR_hPPARg: NovaScreen (NVS) Nuclear Receptor Binding Assay for human Peroxisome Proliferator-activated Receptor gamma (PPARg) (AID 2283370). The procedure, abridged:
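Cell-free fluorescence polarization binding to human PPARg protein, read 2 h after dosing. Primary screen in duplicate at 25 uM, actives followed in concentration series; loss of signal relative to DMSO scored.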

The target of assay [5] is Glucocorticoid receptor (Homo sapiens) (UniProt P04150). Briefly: NVS_NR_hGR: NovaScreen (NVS) Nuclear Receptor Binding Assay for human Glucocorticoid Receptor (GR) (AID 2283363). The method, boiled down:
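Single-readout cell-free binding: radioligand plus extracted receptor, 16-hour dosing, filter radiodetection; 25 uM duplicate primary, concentration series secondary.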

In assay [6] the target is human Peroxisome Proliferator-activated Receptor alpha (PPARa), PPARA (gene 5465) (UniProt Q07869). Description: NVS_NR_hPPARa: NovaScreen (NVS) Nuclear Receptor Binding Assay for human Peroxisome Proliferator-activated Receptor alpha (PPARa) (AID 2283359).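 Note: activity means loss of TR-FRET signal versus DMSO baseline.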 The procedure, abridged:
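One-hour incubation, cell-free extracted protein, TR-FRET binding readout; signal loss vs DMSO scored. Screen: 25 uM duplicates, confirmatory dose series for actives.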

The test system of assay [7] is guinea pig Dopamine Transporter (DAT), gene 100714898. Description: NVS_TR_gDAT: NovaScreen (NVS) Transporter Assay for guinea pig Dopamine Transporter (DAT) (AID 2283369).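 Note: active compounds lower bound radioligand signal relative to DMSO.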 The procedure, abridged:
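Guinea pig striatal membranes, cell-free radioligand binding with filter-based scintillation counting, read 2 h after dosing. Loss of signal versus DMSO baseline; single-concentration primary (25 uM) then concentration-response up to 50 uM.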

The target of assay [8] is human Serotonin Transporter (SERT), SLC6A4 (gene 6532) (UniProt P31645). Description: NVS_TR_hSERT: NovaScreen (NVS) Transporter Assay for human Serotonin Transporter (SERT) (AID 2283372). The method, boiled down:
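Human platelet membrane preparation; displacement of radioligand from serotonin transporter measured after 1 h by filtration and scintillation counting. Single 25 uM duplicate screen, then concentration series for actives, with DMSO as negative baseline.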

Assay [9] addresses rat Serotonin Transporter (SERT), Slc6a4 (gene 25553) (UniProt P31652). Description: NVS_TR_rSERT: NovaScreen (NVS) Transporter Assay for rat Serotonin Transporter (SERT) (AID 2283375). The method, boiled down: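 Rat forebrain membranes; radioligand displacement at SERT read by filter-based scintillation counting, 1 h after dosing. Screened in duplicate at 25 uM, actives then run in concentration series; loss of signal versus DMSO baseline.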

In assay [10] the target is human Norepinephrine Transporter (NET), SLC6A2 (gene 6530) (UniProt P23975). Briefly: NVS_TR_hNET: NovaScreen (NVS) Transporter Assay for human Norepinephrine Transporter (NET) (AID 2283377).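 For AC50: displacement of radioligand from human NET seen as loss of scintillation signal.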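 Note: cell-free membrane protein extracted from CHO cells expressing human NET.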 The procedure, abridged:
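In this cell-free binding screen, chemicals at 25 uM (duplicate) compete with a radioligand for CHO-derived human NET over 1 hour, with filter-based radiodetection.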

Assay [11] concerns the target Nuclear receptor subfamily 1 group I member 2 (Homo sapiens) (UniProt O75469). Briefly: NVS_NR_hPXR: NovaScreen (NVS) Nuclear Receptor Binding Assay for human Pregnane X Receptor (PXR) (AID 2283365).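 Note: a drop in FRET signal versus DMSO baseline means the compound binds.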 The method, boiled down:
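Cell-free TR-FRET binding assay with extracted human PXR protein, read 2 h after dosing. Primary screen run in duplicate at 25 uM, actives followed in concentration series; loss of signal fitted against DMSO baseline.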

Assay [12] relates to rat Norepinephrine Transporter (NET), gene 83511. Description: NVS_TR_rNET: NovaScreen (NVS) Transporter Assay for rat Norepinephrine Transporter (NET) (AID 2283373). The method, boiled down: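 Competitive radioligand displacement at the rat NET using forebrain membrane preparations, 1 h incubation, filter-based scintillation readout. Primary testing in duplicate at a single 25 uM concentration; confirmed actives retested across concentrations.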

Assay [13] addresses rat Androgen Receptor (AR), Ar (gene 24208) (UniProt P15207). Description: NVS_NR_rAR: NovaScreen (NVS) Nuclear Receptor Binding Assay for rat Androgen Receptor (AR) (AID 2283366). The method, boiled down: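 Actives from a duplicate single-concentration (25 uM) primary run went on to concentration series. Displacement of radioligand was counted by filtration and scintillation, 18 h post-dose, using prostate extracts from testosterone-pretreated rats, with DMSO as baseline.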

Assay [14] deals with mouse Estrogen Receptor alpha (Era), Esr1 (gene 13982) (UniProt P19785). Briefly: NVS_NR_mERa: NovaScreen (NVS) Nuclear Receptor Binding Assay for mouse Estrogen Receptor alpha (Era) (AID 2283378).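 Note: hit means loss of bound radioligand signal relative to DMSO.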 The procedure, abridged:
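Cell-free radioligand competitive displacement binding, read by filter-based scintillation counting 18 h after dosing. Primary screen run in duplicate at 25 uM, actives retested in concentration series; loss of signal versus DMSO.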

Assay [15] deals with Agonist Androgen Response Element (ARE), AR (gene 367) (UniProt P10275). Description: OT_AR_ARELUC_AG_1440: Odyssey Thera (OT) 24-hour CHO-K1 Luciferase Assay for Agonist Androgen Response Element (ARE) (AID 2283379). The method, boiled down:
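Luminescence increase above DMSO, read after a 24 h compound treatment of CHO-K1 cells expressing an androgen response element luciferase reporter, gives the single primary endpoint; concentration-response fitting used the positive direction.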

Molecules are shown by their SMILES. Inconclusive results are not listed. Active and inactive are the calls of the source. Rule for the calls: active = hit-call score of the fitted dose curve at least 0.9, where 1 is the maximum; inconclusive = response in the unintended direction; inactive = score below 0.9.

Nuclear receptor subfamily 1 group I member 2 (Homo sapiens), sequence (O75469 whole entry, looked up): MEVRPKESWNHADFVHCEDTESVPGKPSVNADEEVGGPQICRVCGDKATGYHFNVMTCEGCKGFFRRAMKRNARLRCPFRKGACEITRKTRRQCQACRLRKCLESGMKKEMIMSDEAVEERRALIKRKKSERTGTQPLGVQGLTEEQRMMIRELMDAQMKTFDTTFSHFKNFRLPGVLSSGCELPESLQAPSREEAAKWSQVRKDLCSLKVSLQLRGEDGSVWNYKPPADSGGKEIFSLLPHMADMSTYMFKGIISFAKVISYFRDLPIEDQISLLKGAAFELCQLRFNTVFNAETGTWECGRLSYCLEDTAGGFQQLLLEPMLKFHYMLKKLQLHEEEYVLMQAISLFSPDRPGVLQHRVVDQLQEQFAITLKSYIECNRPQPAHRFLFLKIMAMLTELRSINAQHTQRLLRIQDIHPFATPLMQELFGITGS
human Serotonin Transporter (SERT), SLC6A4 (gene 6532), sequence (P31645 whole entry, looked up): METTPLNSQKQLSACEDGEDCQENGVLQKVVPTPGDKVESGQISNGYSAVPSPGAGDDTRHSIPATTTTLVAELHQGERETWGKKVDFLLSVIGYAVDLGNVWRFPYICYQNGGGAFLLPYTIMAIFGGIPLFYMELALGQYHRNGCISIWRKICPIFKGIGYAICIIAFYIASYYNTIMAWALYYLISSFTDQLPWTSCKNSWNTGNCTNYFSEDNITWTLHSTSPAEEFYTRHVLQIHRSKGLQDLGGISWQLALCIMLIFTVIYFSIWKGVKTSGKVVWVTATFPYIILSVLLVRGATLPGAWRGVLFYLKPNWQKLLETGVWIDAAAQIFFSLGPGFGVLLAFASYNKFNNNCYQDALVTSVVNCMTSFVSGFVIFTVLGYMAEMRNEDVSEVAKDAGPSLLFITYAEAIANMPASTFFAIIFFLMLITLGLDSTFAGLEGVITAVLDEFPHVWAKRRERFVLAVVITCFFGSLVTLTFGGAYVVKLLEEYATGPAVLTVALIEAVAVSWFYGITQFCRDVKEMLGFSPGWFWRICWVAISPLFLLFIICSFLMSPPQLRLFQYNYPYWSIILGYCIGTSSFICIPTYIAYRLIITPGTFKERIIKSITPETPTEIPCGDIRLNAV
Peroxisome proliferator-activated receptor gamma (Homo sapiens), sequence (P37231 whole entry, looked up): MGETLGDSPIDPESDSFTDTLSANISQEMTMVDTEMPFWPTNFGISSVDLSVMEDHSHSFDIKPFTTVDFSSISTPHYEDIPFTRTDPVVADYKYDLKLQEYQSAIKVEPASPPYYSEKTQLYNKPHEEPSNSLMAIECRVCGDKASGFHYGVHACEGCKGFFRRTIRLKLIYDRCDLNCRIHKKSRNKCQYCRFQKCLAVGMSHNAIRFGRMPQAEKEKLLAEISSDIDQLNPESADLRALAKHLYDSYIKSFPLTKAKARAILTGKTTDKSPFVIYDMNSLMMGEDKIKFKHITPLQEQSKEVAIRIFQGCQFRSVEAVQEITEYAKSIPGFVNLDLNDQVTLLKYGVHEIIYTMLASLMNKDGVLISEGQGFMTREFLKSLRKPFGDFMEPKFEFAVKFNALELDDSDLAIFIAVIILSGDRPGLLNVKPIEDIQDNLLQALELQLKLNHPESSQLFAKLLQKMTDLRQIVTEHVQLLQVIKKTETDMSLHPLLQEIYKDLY
human Norepinephrine Transporter (NET), SLC6A2 (gene 6530), sequence (P23975 whole entry, looked up): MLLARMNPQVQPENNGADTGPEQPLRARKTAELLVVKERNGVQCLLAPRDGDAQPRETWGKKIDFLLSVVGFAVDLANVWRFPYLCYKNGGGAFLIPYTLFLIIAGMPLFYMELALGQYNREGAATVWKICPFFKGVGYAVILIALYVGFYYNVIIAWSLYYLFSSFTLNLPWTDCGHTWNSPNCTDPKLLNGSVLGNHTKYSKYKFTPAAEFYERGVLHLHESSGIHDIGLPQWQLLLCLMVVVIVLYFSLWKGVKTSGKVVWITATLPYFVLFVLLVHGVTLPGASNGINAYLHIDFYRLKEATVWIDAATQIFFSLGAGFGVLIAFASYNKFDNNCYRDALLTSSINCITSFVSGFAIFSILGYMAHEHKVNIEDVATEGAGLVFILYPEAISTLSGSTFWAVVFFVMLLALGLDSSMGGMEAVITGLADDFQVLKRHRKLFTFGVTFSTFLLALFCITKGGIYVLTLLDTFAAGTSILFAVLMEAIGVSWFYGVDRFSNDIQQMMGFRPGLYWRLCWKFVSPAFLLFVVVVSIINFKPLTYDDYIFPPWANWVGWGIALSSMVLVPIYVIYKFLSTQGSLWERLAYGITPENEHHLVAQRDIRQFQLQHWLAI
human Peroxisome Proliferator-activated Receptor alpha (PPARa), PPARA (gene 5465), sequence (Q07869 whole entry, looked up): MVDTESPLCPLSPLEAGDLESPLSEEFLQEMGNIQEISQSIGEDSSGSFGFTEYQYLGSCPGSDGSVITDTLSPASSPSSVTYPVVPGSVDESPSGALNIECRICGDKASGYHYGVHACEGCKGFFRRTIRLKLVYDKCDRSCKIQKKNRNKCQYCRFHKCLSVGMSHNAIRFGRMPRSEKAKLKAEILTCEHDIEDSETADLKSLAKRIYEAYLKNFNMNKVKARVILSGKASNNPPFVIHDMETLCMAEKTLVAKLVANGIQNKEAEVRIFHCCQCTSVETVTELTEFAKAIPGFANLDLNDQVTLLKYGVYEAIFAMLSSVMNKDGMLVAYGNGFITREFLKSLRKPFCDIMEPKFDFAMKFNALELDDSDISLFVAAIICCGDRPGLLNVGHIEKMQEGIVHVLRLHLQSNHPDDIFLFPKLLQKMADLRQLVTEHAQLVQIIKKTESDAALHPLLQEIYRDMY
guinea pig Sigma Receptor, Non-selective Binding, SIGMAR1 (gene 100135589), sequence (Q60492 whole entry, looked up): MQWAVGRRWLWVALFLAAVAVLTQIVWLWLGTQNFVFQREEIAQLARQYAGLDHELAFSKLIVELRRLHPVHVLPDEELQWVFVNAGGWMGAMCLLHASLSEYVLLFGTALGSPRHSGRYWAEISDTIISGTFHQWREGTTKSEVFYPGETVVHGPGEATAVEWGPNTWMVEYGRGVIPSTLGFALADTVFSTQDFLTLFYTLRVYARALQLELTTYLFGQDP
rat Serotonin Transporter (SERT), Slc6a4 (gene 25553), sequence (P31652 whole entry, looked up): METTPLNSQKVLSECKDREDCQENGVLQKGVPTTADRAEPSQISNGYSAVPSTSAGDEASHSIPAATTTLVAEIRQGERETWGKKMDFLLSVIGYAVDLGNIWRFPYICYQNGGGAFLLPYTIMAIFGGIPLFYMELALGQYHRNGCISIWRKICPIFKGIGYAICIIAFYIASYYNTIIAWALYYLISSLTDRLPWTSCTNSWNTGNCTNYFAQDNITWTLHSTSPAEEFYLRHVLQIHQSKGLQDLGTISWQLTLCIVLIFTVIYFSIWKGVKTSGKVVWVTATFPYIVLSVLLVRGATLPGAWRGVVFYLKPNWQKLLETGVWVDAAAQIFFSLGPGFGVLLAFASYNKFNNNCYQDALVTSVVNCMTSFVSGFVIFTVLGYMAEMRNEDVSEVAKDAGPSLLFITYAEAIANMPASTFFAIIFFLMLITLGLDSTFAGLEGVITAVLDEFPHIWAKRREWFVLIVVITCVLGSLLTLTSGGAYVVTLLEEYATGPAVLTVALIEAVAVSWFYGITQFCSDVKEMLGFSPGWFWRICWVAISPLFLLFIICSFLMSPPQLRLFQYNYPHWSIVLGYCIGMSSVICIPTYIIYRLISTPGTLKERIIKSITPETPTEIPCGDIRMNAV

With `O=C(O)c1cccnc1`, the call (in assay [1]; with PGR (gene 5241); in [2]) was inactive.

For orientation: AC50 means the concentration at which the activity in the assay is half-maximal. Turning to `CO[C@@H]1COCC[C@@H]1N[C@@H]1CC[C@@](C(=O)N2CCc3ncc(C(F)(F)F)cc3C2)(C(C)C)C1`, the outcome (in assay [1]; in the assay with PGR (gene 5241); in assay [2]) was inactive. Further, the AC50 in assay [3] is 1.94 µM (active); in assay [4], 15.8 µM (active).

With `CCCCc1nc2cccnc2n1Cc1ccc(-c2ccccc2-c2nnn[nH]2)cc1`, the compound was classed as inactive in assay [1], in assay [5] and in assay [2]. The AC50 in [4] was 4.96 µM (active).

Consider `O=C(N[C@@H](c1ccccc1)[C@@H]1CCCCN1)c1cccc(C(F)(F)F)c1Cl`, for which the call in assay [1], in assay [6] and in assay [2] was inactive. Also, the AC50 in assay [7] is 25 µM (active); in assay [8], 9.57 µM (active); in assay [9] it was 7.98 µM (active); in [10] it was 8.04 µM (active).

As to `CC(C)(C)c1ccccc1`, the compound was called inactive in assay [1], in assay [6], in assay [11] and in assay [2].

For `CC(C)c1cccc(C(C)C)c1NC(=O)NS(=O)(=O)c1cc(C(C)(C)O)co1`, the compound was called inactive in assay [1], in assay [6] and in assay [2].

Turning to `CCCCCCCCCC[N+](C)(C)[O-]`, the AC50 in assay [3] is 3.09 µM (active).

`CN(C)C(=O)NC1(c2ccccc2)CCN(CCC[C@]2(c3ccc(Cl)c(Cl)c3)CCCN(C(=O)c3ccccc3)C2)CC1`: the AC50 was 0.596 µM (active) in assay [7], 3.55 µM (active) in [12] and 0.124 µM (active) in assay [10].

In the case of `CC(COCC(C)OC(=O)c1ccccc1)OC(=O)c1ccccc1` (centres undefined), in assay [7], the result was inactive.

`C/C=C/C=C/C(=O)O`: the result in assay [8] was inactive.

As for `Nc1nc(=S)c2[nH]cnc2[nH]1`, the call in assay [10] was inactive.

Regarding `CCCCCCCCCCCCCCCCO`, the compound was classed as inactive in assay [2].

As to `COc1ccc(OC(F)(F)F)cc1CN[C@H]1CCCN[C@H]1c1ccccc1`, the compound was called inactive in assay [6] and in assay [2]. Also, the AC50 is 7.41 µM (active) in [11]; 15.8 µM (active) in assay [3]; 11.9 µM (active) in assay [7]; 12.5 µM (active) in assay [8]; 8.18 µM (active) in [12]; 11.7 µM (active) in [9]. In assay [10], the AC50 was 11.1 µM (active).

As to `O=C(O)CN(CC(=O)O)CC(=O)O`, the compound was classed as inactive in [10].

For `Nc1nc(Cl)nc2c1ncn2[C@H]1C[C@H](O)[C@@H](CO)O1`, the compound was called inactive in assay [6].

With `CCCCC(CC)COP(=O)(OCC(CC)CCCC)OCC(CC)CCCC` (centres undefined), the call in assay [5], in assay [7], in assay [4] and in assay [2] was inactive.

`CC(=O)CC(c1ccccc1)c1c(O)c2ccccc2oc1=O` (centres undefined): in [11], the compound was classed as inactive.

Regarding `Cc1ccc(-c2cc(C(F)(F)F)nn2-c2ccc(S(N)(=O)=O)cc2)cc1`, the compound was called inactive in assay [13], in assay [14] and in assay [15]. Besides, the half-maximal activity concentration (AC50) in assay [10] was 6.38 µM (active).

Source of the values: PubChem BioAssay (EPA / NIEHS).
